Screening data as filed in PubChem BioAssay.
Only some compounds are listed: those with a hit (about 19% of all), similar ones and a draw of the others.
TDP1 cell CPT = qHTS for Inhibitors of human tyrosyl-DNA phosphodiesterase 1 (TDP1): qHTS in cells in presence of CPT; AID 686979, 2013; Potency, µM (titrated, usually from 46.2 µM), for inactives: at the top dose activity change, negative = growth inhibition, actives largely listed as inhibitors; 420,000 tested, 12% active; chicken DT40 Tdp1-/-;hTDP1 cells + 20 nM CPT, ATP luminescence, 48 h; note: potency is the fitted concentration of half-maximal effect; % is set by controls: 0 for no effect and ±100 for the full control effect; nearly all actives have a fitted effect of over 55% in size
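Chicken DT40 Tdp1-/- cells stably complemented with human TDP1 were seeded at 400 cells/well in medium containing 20 nM camptothecin, exposed to pin-transferred compounds, and grown at 37 °C for at least 48 hr. Viability was read as ATP luminescence.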
DT40 TDP1 no CPT = qHTS for Inhibitors of human tyrosyl-DNA phosphodiesterase 1 (TDP1): qHTS in cells in absence of CPT | 420,000 tested, 15% active | Potency, µM (titrated, usually from 46.2 µM), inactives show at the top dose activity change, negative = growth inhibition, most hits filed as inhibitors | DT40 Tdp1-/- hTDP1 cells, no CPT, ATP luminescence, 48 h; note: potency is the fitted concentration of half-maximal effect; % is set by controls: 0 for no effect and ±100 for the full control effect; nearly all actives have a fitted effect of over 55% in size
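A cellular qHTS used chicken DT40 cells lacking endogenous Tdp1 but carrying stably transfected human TDP1. Compounds were applied without camptothecin, and cell growth kinetics were judged by ATP-dependent luminescence after ≥48 hr.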
ASM inhibitor = Inhibitors of Secretory Acid Sphingomyelinase (S-ASM): qHTS; Sphingomyelin phosphodiesterase (Homo sapiens), P17405; placental ASM, HMU-PC fluorogenic substrate, 60 min; Potency, µM (doses to about 57.5 µM), without a hit: at the top dose activity change, negative = inhibition, actives largely listed as inhibitors; 340,000 tested, 0.006% active; AID 504937, 2011; note: potency is the fitted concentration of half-maximal effect
Target sequence (P17405 47-631 limits assumed): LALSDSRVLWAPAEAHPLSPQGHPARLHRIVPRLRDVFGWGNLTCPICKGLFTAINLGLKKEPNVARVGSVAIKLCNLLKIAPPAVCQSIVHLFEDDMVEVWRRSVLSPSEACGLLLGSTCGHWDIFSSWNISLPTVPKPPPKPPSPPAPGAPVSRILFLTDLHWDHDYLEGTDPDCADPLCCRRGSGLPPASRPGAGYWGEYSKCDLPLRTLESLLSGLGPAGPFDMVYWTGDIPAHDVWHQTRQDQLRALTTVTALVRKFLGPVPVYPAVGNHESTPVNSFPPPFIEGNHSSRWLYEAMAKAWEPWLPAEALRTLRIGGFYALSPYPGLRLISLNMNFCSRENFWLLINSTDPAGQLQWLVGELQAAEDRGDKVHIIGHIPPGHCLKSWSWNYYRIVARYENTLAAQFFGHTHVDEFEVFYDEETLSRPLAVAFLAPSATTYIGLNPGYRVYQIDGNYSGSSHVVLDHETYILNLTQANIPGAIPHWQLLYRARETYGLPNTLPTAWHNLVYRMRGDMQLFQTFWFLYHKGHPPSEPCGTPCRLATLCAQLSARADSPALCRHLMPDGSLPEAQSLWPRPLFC
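Human placenta-derived ASM enzyme was preincubated with compound for 10 minutes at room temperature, then given fluorogenic substrate HMU-PC0 (9 uM final) for 60 minutes at 37 °C; a pH 10 stop preceded fluorescence reading at Ex 386/Em 447 nm.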
IL1B secr inh = qHTS for Inhibitors of Inflammasome Signaling: IL-1-beta AlphaLISA Primary Screen; THP-1 LPS/ATP IL-1B secretion, AlphaLISA, 16 h; active compounds read low; activity change, % at 57.5 µM; 360,000 tested, 4.7% active; in the data active = activity change below about -50%; inconclusive = mostly about -30% to -49%; note: % is set by controls: 0 for no effect and ±100 for the full control effect
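THP-1 cells pretreated 1 hr with compounds (up to 57.5 uM final), then stimulated with LPS (250 ng/mL final) plus ATP (1.25 mM final); secreted IL-1B measured by AlphaLISA after 16 hr, decreased signal indicating inhibition.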
TGFb inhibitor = qHTS for Inhibitors of TGF-b | HepG2 CAGA-GFP TGF-b/SMAD3 reporter, GFP fluorescence, 18 h; TGF-beta stimulated, 500 pg/mL final | Potency, µM (series often up to 46.1 µM), inactives show at the highest dose activity, negative = inhibition, actives largely listed as inhibitors | 410,000 tested, 1.2% active | AID 588855, 2011; note: potency is the fitted concentration of half-maximal effect; % is set by controls: 0 for no effect and ±100 for the full control effect; nearly all actives have a fitted effect of over 65% in size
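Inhibition of TGF-beta-driven CAGA-GFP reporter expression in HEPG2 cells is measured by cellular GFP fluorescence after 18 h stimulation with 500 pg/mL recombinant TGF-beta in 1% FBS medium at 37 degrees C.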
HepG2 tox = qHTS for Inhibitors of TGF-b: Cytotox Counterscreen | HepG2 CAGA-GFP viability, ATP luminescence, 18 h | Potency, µM (series often up to 46.1 µM), inactives show at the top dose activity change, negative = cytotoxicity, actives largely listed as cytotoxic | 410,000 tested, 0.76% active; note: potency is the fitted concentration of half-maximal effect
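HepG2 CAGA-GFP cells (1000/well, DMEM with 1% FBS) received compound, then TGF-beta at 500 pg/mL final, and were incubated 18 hours at 37 degrees C. Viability was read by CellTiter-Glo luminescence. Media-only wells were set as complete cell-killing and DMSO as no toxicity.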
An asterisk follows results filed as active; u = inconclusive; x = no result given; [ ] = dose if it differs, or a comment. Unless noted, calls come from the whole dose curve; as a rule, active = well fitted curve in the direction sought with a large enough effect; inconclusive = small, poorly fitted or top-dose-only effect, or another doubt; inactive = no such curve, though single readings can be large; an effect the other way counts as inactive or inconclusive.

SMILES	TDP1 cell CPT	DT40 TDP1 no CPT	ASM inhibitor	IL1B secr inh	TGFb inhibitor	HepG2 tox
CCCc1ccc(C2Sc3ccccc3NC3=C2C(=O)c2ccccc23)cc1 (stereo unspecified)	u	14.6µM*	x	x	u	-39.3%
COCCN(C(=O)c1ccc(-c2ccc([N+](=O)[O-])cc2)o1)c1c(N)n(CC(C)C)c(=O)[nH]c1=O	-1.6%	-13.0%	-7.2%	3.2	13.2%	0.0%
Cc1ncc2c(c1CNC(=O)c1ccc3c(c1)OCO3)CCN(C(=O)C1Cc3ccccc3O1)C2 (stereo unspecified)	2.1%[9.04 µM]	-5.1%	x	x	x	x
CC(C)COc1ccc(C(=O)N2CCCCC2CCN2CCOCC2)cc1 (stereo unspecified)	u	u	x	x	-19.3%	4.0%
CCN(CC)C(=O)C1=C(C)N(CCCOC)C(=O)C(CC(=O)NC2CC2)C1 (stereo unspecified)	-3.6%	0.5%	x	7.8	20.4%	-103.0%
Oc1ccc(-c2csc(Nc3ccc4c(c3)OCO4)n2)c(O)c1	-8.1%	-21.2%	-12.4%	-27.9	u	-25.7%
COc1ccc(N2C(=O)CSC23C(=O)N(Cc2ccccc2F)c2ccccc23)cc1Cl (stereo unspecified)	x	x	x	x	-2.9%	-21.1%
O=C1NC[C@@H](CCCCN2C[C@H](Cc3ccccc3)N(Cc3ccccc3)C(=O)C2=O)N(CCc2ccccc2)C1=O	-12.7%	-21.9%	x	-12.5	x	x
O=C(CSc1cccc[n+]1[O-])c1cccs1	u	4.11µM*	-2.8%	-9.1	7.7%	0.7%
Cc1ccccc1NC(=O)C1CCN(C(=O)c2cnn(-c3ccccc3)c2-n2cccc2)CC1	u	16.4µM*	x	x	-22.1%	-11.8%
Oc1ccc(Br)cc1/C=N/Nc1nc(N2CCCCC2)nc(N2CCOCC2)n1	14.6µM*	u	37.9%	u	16.0%	4.8%
CC(C)N(Cc1ccccc1)C(=O)COC(=O)c1cc[n+]([O-])cc1	-10.9%	-18.8%	3.7%	-4.6	-3.4%	-2.0%
Cc1ccc(Cn2c(C(=O)O)c(CNCc3ccc(C)o3)c3ccc(C)cc32)cc1	u	u	x	x	u	-69.5%
CCCCOc1ccc(S(=O)(=O)Nc2cccnc2)cc1	9.2µM*	10.3µM*	-1.2%	-17.0	-0.4%	-6.0%
CC1CCc2sc(C(=O)OCC(=O)NC(C)C)cc2C1 (stereo unspecified)	4.6%	-12.8%	12.2%	-23.3	12.9%	3.8%
c1ccc(COc2ccc(-c3cc4nc(NCCCn5ccnc5)ccn4n3)cc2)cc1	23.1µM*	16.4µM*	x	-14.7	-1.5%	-44.1%
CCOC(=O)c1cnc2ccc(C)cc2c1Nc1ccc(N(CC)CC)cc1	11.6µM*	6.51µM*	x	x	u	-28.7%
COc1ccc(C)cc1N/C(N)=N/c1nc(C)cc(C)n1	20.6µM*	16.4µM*	-1.1%	-98.1*	u	-23.2%
Cc1ccc(NC(=O)CCC(=O)c2cccs2)cc1	-13.0%	5.8%	-0.5%	5.4	12.1%	-13.4%
CCOC(=O)c1c(C)[nH]c(C)c1S(=O)(=O)NC1CCN(C(=O)OCC)CC1	3.6%	12.1%	2.9%	-11.1	10.1%	7.2%
CCOc1ccccc1C1c2[nH]c3ccccc3c2C[C@H]2C(=O)N(C3CCN(Cc4ccccc4)CC3)CC(=O)N12 (stereo partly specified)	5.8µM*	16.4µM*	-0.3%	u	u	-22.4%
CC(=O)Nc1cc(C(=O)NCc2ccc(F)cc2)ccc1Sc1ccc(C)cc1	u	u	x	x	-11.3%	-28.6%
COc1ccccc1CNC(=O)COc1ccccc1C(=O)c1cnn(-c2ccccc2)c1	23.1µM*	u	-8.0%	-6.6	-29.3%	-14.7%
